Test results from ChEMBL document CHEMBL1961873, “Compounds: GSK PKIS; Assays: Nanosyn kinase panel” (2012).

What was measured:
[1] = target: 5'-AMP-activated protein kinase catalytic subunit alpha-2 (Homo sapiens) (UniProt P54646); conditions: at 1 µM
[2] = target: T1, NUAK family SNF1-like kinase 1 (Homo sapiens) (UniProt O60285); conditions: at 0.1 µM
T1 sequence (whole entry): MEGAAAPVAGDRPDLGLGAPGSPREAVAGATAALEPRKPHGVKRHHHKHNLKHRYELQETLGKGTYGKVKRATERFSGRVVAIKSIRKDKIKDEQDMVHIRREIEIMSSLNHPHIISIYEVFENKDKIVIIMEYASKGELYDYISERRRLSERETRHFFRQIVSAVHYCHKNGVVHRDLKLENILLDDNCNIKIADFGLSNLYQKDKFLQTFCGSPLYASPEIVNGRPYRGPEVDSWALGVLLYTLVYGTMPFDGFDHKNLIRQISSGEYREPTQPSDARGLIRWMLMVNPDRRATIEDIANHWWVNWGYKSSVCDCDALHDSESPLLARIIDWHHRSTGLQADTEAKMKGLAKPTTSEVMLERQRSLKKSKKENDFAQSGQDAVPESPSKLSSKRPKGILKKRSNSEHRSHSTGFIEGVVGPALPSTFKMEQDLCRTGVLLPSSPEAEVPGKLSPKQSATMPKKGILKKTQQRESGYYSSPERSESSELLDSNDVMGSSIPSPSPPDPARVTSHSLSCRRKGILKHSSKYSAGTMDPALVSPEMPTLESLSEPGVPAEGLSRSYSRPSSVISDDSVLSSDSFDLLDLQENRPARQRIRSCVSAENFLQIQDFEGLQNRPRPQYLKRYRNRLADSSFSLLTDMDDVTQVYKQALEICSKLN

[3] = target: T1, NUAK family SNF1-like kinase 1 (Homo sapiens); conditions: at 1 µM
[4] = target: T2, Serine/threonine-protein kinase BRSK1 (Homo sapiens) (UniProt Q8TDC3); conditions: at 0.1 µM
T2 sequence (whole entry): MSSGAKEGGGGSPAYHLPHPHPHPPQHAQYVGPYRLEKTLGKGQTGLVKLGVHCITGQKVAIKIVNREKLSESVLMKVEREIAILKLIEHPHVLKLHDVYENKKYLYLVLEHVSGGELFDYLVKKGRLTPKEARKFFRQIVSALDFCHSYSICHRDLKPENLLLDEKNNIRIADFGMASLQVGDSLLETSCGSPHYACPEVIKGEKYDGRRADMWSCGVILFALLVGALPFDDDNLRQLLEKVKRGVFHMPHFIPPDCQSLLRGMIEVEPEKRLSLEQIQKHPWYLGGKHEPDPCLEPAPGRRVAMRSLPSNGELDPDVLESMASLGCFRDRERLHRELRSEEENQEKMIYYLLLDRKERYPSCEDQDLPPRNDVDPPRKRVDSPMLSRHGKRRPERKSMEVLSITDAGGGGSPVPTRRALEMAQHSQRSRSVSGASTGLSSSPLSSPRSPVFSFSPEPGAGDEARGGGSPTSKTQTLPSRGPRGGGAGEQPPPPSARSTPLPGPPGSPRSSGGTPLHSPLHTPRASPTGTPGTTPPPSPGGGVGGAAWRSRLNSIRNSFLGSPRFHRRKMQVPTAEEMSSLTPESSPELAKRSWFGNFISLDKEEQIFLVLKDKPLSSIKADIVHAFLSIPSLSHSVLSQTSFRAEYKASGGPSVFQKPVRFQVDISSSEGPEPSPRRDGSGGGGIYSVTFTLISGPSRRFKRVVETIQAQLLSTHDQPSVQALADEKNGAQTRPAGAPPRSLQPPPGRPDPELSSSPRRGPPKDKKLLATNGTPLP

[5] = target: T2, Serine/threonine-protein kinase BRSK1 (Homo sapiens); conditions: at 1 µM
[6] = target: T3, Serine/threonine-protein kinase BRSK2 (Homo sapiens) (UniProt Q8IWQ3); conditions: at 0.1 µM
T3 sequence (whole entry): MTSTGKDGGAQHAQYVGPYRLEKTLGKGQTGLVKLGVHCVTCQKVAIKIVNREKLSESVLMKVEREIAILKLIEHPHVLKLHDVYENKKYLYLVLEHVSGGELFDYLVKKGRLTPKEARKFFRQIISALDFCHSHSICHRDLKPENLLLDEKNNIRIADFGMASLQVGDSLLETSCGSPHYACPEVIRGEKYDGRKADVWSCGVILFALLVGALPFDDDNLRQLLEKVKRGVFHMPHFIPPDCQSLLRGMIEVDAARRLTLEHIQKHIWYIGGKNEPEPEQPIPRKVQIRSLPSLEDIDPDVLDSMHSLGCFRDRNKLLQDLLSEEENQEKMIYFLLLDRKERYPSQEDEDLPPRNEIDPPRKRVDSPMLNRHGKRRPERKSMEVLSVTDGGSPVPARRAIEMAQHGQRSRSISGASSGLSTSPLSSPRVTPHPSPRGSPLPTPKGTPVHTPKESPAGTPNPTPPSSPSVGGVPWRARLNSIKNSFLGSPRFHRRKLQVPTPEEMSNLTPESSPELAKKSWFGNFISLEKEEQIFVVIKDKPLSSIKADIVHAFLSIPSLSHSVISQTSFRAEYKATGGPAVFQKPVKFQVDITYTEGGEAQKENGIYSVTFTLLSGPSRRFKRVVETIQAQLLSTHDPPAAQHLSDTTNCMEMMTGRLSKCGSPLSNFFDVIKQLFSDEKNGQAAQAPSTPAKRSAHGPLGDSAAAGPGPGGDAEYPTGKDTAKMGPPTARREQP

[7] = target: T3, Serine/threonine-protein kinase BRSK2 (Homo sapiens); conditions: at 1 µM
[8] = target: Calcium/calmodulin-dependent protein kinase type 1D (Homo sapiens) (UniProt Q8IU85); conditions: at 0.1 µM
[9] = target: Calcium/calmodulin-dependent protein kinase type 1D (Homo sapiens) (UniProt Q8IU85); conditions: at 1 µM
[10] = target: Calcium/calmodulin-dependent protein kinase type II subunit alpha (Homo sapiens) (UniProt Q9UQM7); conditions: at 0.1 µM
[11] = target: Calcium/calmodulin-dependent protein kinase type II subunit alpha (Homo sapiens) (UniProt Q9UQM7); conditions: at 1 µM
[12] = target: Calcium/calmodulin-dependent protein kinase type II subunit delta (Homo sapiens) (UniProt Q13557); conditions: at 0.1 µM
[13] = target: Calcium/calmodulin-dependent protein kinase type II subunit delta (Homo sapiens) (UniProt Q13557); conditions: at 1 µM
[14] = target: T4, Calcium/calmodulin-dependent protein kinase type IV (Homo sapiens) (UniProt Q16566); conditions: at 0.1 µM
T4 sequence (whole entry): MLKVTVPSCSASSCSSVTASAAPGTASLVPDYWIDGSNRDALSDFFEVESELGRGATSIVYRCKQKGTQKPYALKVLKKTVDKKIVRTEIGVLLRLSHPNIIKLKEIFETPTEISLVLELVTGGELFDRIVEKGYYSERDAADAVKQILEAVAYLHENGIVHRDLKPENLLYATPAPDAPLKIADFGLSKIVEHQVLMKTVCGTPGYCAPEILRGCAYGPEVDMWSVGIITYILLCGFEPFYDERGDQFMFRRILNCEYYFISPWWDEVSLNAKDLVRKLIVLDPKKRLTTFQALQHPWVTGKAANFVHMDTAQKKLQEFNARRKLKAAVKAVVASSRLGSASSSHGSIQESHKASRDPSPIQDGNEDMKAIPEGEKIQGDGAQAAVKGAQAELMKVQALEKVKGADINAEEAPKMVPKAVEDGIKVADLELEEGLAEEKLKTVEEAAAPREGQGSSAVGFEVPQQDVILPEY

[15] = target: T4, Calcium/calmodulin-dependent protein kinase type IV (Homo sapiens); conditions: at 1 µM
[16] = target: T5, Serine/threonine-protein kinase Chk1 (Homo sapiens) (UniProt O14757); conditions: at 0.1 µM
T5 sequence (whole entry): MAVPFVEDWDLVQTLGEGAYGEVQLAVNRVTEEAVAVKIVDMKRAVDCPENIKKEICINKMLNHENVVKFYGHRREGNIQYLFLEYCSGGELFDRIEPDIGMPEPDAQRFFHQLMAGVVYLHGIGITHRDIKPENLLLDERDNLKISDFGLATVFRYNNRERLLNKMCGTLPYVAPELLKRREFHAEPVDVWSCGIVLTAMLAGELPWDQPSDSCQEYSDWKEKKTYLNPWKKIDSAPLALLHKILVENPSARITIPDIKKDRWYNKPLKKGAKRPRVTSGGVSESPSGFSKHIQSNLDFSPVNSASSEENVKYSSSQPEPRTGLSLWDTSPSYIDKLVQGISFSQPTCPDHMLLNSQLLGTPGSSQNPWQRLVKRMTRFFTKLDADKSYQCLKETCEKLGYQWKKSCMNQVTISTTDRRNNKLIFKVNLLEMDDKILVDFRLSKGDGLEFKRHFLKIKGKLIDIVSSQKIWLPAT

[17] = target: T5, Serine/threonine-protein kinase Chk1 (Homo sapiens); conditions: at 1 µM
[18] = target: Serine/threonine-protein kinase Chk2 (Homo sapiens) (UniProt O96017); conditions: at 0.1 µM
[19] = target: Serine/threonine-protein kinase Chk2 (Homo sapiens) (UniProt O96017); conditions: at 1 µM
[20] = target: Death-associated protein kinase 1 (Homo sapiens) (UniProt P53355); conditions: at 0.1 µM;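 also: reported figure is the mean inhibition of DAPK1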
Sequence of Death-associated protein kinase 1 (Homo sapiens) (P53355 whole entry, looked up): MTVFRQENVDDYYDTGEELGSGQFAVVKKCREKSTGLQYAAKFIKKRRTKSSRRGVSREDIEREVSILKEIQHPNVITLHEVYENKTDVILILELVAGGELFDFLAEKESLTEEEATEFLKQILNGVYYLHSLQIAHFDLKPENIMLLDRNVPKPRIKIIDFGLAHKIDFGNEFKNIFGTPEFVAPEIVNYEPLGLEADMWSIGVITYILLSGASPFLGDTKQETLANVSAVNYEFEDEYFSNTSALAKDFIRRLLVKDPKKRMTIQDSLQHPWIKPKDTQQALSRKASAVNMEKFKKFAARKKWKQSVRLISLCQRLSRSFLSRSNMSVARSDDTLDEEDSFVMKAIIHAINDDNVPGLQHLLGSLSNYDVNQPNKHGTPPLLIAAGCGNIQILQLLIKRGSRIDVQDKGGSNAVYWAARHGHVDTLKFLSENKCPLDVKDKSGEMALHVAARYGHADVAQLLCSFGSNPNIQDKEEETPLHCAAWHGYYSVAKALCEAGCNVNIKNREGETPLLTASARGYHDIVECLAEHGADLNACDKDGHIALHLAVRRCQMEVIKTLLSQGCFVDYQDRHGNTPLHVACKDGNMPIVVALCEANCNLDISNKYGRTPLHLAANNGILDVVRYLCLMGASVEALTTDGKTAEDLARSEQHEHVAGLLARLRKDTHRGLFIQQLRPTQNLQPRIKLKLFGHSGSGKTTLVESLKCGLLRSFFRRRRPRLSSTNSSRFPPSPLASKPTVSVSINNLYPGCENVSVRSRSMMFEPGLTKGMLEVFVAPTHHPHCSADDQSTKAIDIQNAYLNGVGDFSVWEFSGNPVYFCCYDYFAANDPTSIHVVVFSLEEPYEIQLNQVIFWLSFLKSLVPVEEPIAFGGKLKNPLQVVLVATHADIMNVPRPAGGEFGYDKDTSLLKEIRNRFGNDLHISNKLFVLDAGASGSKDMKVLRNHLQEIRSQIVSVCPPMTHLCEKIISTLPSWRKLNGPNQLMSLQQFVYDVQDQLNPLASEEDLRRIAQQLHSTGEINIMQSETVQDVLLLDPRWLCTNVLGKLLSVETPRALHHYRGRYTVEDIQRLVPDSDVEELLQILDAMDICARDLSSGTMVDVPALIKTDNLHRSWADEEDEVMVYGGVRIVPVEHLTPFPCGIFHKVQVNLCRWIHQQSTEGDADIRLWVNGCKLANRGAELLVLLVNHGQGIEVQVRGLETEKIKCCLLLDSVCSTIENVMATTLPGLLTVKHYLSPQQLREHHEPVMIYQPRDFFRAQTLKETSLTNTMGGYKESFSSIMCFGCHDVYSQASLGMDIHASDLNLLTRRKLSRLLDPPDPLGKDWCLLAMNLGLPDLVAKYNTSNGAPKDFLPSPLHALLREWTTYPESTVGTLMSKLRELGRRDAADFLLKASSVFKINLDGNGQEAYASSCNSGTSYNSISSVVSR

Sequence of Calcium/calmodulin-dependent protein kinase type II subunit delta (Homo sapiens) (Q13557 whole entry): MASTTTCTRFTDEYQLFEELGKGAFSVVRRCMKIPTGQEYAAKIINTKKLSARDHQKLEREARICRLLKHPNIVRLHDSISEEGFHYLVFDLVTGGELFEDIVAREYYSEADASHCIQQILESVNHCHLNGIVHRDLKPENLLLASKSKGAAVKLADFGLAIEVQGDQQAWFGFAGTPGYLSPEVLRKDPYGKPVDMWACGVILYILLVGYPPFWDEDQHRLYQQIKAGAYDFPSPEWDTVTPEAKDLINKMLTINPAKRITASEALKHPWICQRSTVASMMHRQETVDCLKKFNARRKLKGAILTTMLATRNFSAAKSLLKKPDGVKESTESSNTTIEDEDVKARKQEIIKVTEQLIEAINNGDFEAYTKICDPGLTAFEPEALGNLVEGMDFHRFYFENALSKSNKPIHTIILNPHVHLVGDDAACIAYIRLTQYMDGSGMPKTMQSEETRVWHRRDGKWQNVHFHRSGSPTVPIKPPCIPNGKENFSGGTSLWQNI
Sequence of Serine/threonine-protein kinase Chk2 (Homo sapiens) (O96017 whole entry): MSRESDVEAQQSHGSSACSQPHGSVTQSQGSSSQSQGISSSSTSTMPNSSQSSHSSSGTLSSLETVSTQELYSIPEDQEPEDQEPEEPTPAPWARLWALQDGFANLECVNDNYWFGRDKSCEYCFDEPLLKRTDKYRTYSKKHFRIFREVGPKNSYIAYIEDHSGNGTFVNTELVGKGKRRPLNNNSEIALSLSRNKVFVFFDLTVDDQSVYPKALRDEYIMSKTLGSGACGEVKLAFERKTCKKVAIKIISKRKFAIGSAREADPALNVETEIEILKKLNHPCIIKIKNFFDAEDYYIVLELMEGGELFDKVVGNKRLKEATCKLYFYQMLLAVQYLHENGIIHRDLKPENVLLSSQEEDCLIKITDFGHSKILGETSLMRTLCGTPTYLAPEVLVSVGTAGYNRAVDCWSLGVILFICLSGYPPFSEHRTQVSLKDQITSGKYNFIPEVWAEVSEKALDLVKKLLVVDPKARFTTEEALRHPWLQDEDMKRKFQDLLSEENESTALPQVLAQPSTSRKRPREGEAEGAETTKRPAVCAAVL
Sequence of 5'-AMP-activated protein kinase catalytic subunit alpha-2 (Homo sapiens) (P54646 whole entry, looked up): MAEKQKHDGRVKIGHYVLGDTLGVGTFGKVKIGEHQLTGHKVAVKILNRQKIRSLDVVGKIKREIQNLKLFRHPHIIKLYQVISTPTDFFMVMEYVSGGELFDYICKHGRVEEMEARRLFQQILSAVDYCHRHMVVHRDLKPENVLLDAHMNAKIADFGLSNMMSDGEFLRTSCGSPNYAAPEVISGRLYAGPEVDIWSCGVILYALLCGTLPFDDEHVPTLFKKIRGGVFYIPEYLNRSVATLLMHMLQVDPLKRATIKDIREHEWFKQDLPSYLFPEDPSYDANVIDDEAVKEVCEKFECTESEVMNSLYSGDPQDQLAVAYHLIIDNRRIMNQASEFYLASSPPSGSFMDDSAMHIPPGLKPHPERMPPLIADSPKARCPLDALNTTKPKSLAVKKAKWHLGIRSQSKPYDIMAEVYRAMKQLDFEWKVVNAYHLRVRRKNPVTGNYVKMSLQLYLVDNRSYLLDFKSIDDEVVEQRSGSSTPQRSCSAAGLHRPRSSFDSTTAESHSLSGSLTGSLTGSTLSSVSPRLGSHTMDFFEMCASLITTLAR
Sequence of Calcium/calmodulin-dependent protein kinase type II subunit alpha (Homo sapiens) (Q9UQM7 whole entry): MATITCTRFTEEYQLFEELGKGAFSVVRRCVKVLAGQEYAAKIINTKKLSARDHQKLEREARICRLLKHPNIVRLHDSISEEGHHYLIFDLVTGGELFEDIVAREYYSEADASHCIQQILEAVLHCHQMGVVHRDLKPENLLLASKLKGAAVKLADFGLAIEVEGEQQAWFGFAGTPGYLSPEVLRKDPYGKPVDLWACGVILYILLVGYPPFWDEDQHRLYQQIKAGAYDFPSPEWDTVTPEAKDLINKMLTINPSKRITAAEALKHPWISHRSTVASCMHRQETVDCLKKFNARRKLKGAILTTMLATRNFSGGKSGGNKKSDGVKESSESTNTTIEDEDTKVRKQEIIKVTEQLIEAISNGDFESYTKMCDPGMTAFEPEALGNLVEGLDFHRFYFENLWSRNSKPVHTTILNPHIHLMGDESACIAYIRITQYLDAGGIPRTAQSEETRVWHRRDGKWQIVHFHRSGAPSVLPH
Sequence of Calcium/calmodulin-dependent protein kinase type 1D (Homo sapiens) (Q8IU85 whole entry, looked up): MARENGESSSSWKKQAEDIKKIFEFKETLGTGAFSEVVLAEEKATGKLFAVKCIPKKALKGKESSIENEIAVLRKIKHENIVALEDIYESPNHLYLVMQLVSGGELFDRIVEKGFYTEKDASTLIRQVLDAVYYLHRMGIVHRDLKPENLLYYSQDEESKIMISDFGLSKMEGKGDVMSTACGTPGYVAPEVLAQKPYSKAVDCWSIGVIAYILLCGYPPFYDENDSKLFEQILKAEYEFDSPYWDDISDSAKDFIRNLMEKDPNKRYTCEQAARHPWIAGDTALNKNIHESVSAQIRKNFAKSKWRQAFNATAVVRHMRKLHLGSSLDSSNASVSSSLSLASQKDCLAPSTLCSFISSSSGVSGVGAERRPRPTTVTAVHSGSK

SMILES	inhibition [1]	inhibition [2]	inhibition [3]	inhibition [4]	inhibition [5]	inhibition [6]	inhibition [7]	inhibition [8]	inhibition [9]	inhibition [10]	inhibition [11]	inhibition [12]	inhibition [13]	inhibition [14]	inhibition [15]	inhibition [16]	inhibition [17]	inhibition [18]	inhibition [19]	inhibition [20]
Cc1cc(O)cc(C)c1/C=C/c1cncc(-c2nn[nH]n2)c1	4.51%	3.07%	5.08%	3.46%	19.2%	2.49%	13.2%	0.18%	-0.55%	6.31%	3.79%	4.52%	4.7%	-0.07%	-1.05%	-7.2%	2.19%	3.38%	5.57%	3.16%
CN1CCC(C(=O)Nc2n[nH]c3nnc(-c4ccccc4)cc23)CC1	5.01%	1.18%	3.89%	1.14%	4.22%	2.62%	6.52%	0.42%	1.89%	3.75%	3.81%	3.23%	3.34%	-0.65%	-2.3%	-2.79%	-0.12%	-1.11%	3.84%	-2.19%
[O-][S+]1CCN(Cc2ccc(-c3ccc4ncnc(Nc5ccc(OCc6ccccc6)c(F)c5)c4c3)o2)CC1		1.72%	2.16%	3.74%	5.47%	4.69%	5.63%	-0.91%	1.4%	1.36%	2.39%	2.36%	2.19%	0.91%	0.5%	0.15%	3.65%	2.23%	7.61%	2.43%
CS(=O)(=O)CCN(CC#N)Cc1ccc(-c2ccc3ncnc(Nc4ccc(OCc5cccc(F)c5)c(Cl)c4)c3c2)o1	-0.61%	0.1%	1.9%	0.56%	-2.91%	0.28%	0.65%	-1.29%	-1.27%	-0.98%	-2.02%	1.25%	2.48%	-2.98%	-0.45%	0.28%	2.55%	0.67%	1.7%	-0.47%
Nc1ncnc2occ(-c3ccc(NC(=O)Nc4cc(C(F)(F)F)cc(C(F)(F)F)c4)cc3)c12	4.79%	1.19%	2.22%	1.78%	3.44%	1.11%	0.11%	1.67%	4.38%	3.17%	2.09%	2.95%	1.63%	0.17%	3.99%	1.83%	5.4%	1.45%	2.14%	1.57%
CC1=C(C(=O)Nc2ccc3[nH]ncc3c2)C(c2ccc3ccccc3c2)CC(=O)N1 (configuration not stated)	11.5%	7.78%	43.5%	1.91%	20.8%	3.96%	31.3%	-0.51%	0.49%	-0.08%	0.99%	0.33%	3.19%	1.12%	0.1%	0.95%	3.91%	1.29%	4.21%	0.55%
O=C1Nc2ccc(C(=O)c3ccco3)cc2C1=Cc1cc(Cl)c(O)c(Cl)c1	10.8%	2.94%	10.8%	1.94%	8.43%	3.02%	13.1%	-0.26%	0.48%	3.4%	8%	3.46%	11.4%	0.35%	0.09%	1.54%	5.95%	2.67%	12.5%	-0.53%
CC1=C(C(=O)Nc2ccc3[nH]ncc3c2)C(c2ccc(Cl)c(Cl)c2)CC(=O)N1 (configuration not stated)	7.05%	-0.25%	14.9%	1.14%	10.1%	1.61%	15.5%	-0.31%	1.37%	1.87%	2.88%	2.72%	3.98%	1.22%	2.09%	-1.3%	-0.85%	1.4%	4.28%	-2.03%
CS(=O)(=O)CCNCc1ccc(-c2ccc3ncnc(Nc4ccc(OCc5ccccc5)c(Cl)c4)c3c2)o1	0.49%	0.49%	1.58%	0.43%	-0.39%	0.27%	2.32%	-0.75%	1.29%	-1.33%	-1.87%	-1.29%	1.59%	0.2%	1.37%	-6.61%	-6.9%	-6.13%	-4.43%	-9.06%
Cc1ccc(NC(=O)c2ccnc(N3CCCC3)c2)cc1-c1ccc(C(=O)NCC2CC2)cc1	8.93%	5.1%		3.85%	3.6%	2.81%	4.83%	0.91%	2.39%	4.45%	5.72%	4.6%	7.16%	-0.3%	2.35%	3.53%	7.14%	3.26%	4.85%	2.4%
CNC(=O)c1cncc(/C=C/c2c(Cl)cccc2Cl)c1	1.77%		7.27%	4.16%	7.3%	1.54%	9.33%	-0.35%	2.1%	3%	4.95%	3.11%	8.55%	0.01%	3.19%	0.16%	4.57%	2.6%	9.62%	2.23%
CCN1CCC(CC(=O)Nc2n[nH]c3nc(-c4cccs4)c(Br)cc23)CC1	5.99%	-2.53%	9.14%	3.39%	21.7%	2.29%	18.5%	-0.45%	1.72%	-4.08%	-1.26%	-1.29%	7.67%	0.29%	-0.89%	2.28%	2.57%	-3.64%	-3.75%	0.43%
NS(=O)(=O)c1cccc(-c2ccc3c(NC(=O)C4CC4)n[nH]c3c2)c1	-0.49%	0.7%	1.95%	6.3%	41.3%	12.6%	51.8%	-0.5%	-0.98%	-4.43%	-3.57%	-2.03%	-1.61%	-0.79%	-1.58%	3.4%	2.13%	-2.9%	-2.43%	1.4%
Cc1nn(C)c2cc(N(C)c3ccnc(Nc4cccc(S(N)(=O)=O)c4)n3)ccc12	3.54%	20.6%	64.2%	1.45%	0.63%	0.72%	4.4%	0.85%	3.14%	1.6%	1.72%	2.35%	3.73%	1.4%	1.88%	4.46%	56%	6.25%	9.6%	8.62%
